Test [1] deals with CLZ3 (HCA2 human fibroblast dual HR-NHEJ reporter). In words: NHEJ repair efficiency (GFP+ cells) relative to control (log10 fold); higher = more non-homologous end joining. The conditions noted are these: 5 µM; doxycycline 0.5 ug/mL.
The test system is the same in test [2]. In words: HR repair efficiency (tdTomato+ cells) relative to control (log10 fold); higher = more homologous recombination. Conditions: 5 µM; doxycycline 0.5 ug/mL.
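Throughout, for HR repair efficiency (tdTomato+ cells) relative to control: compound given one day before doxycycline, which switches on I-SceI endonuclease expression to create double-strand breaks within the integrated reporter.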
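Throughout, for NHEJ repair efficiency (GFP+ cells) relative to control: compound given one day ahead of doxycycline, which switches on I-SceI endonuclease to cut the chromosomally integrated reporter and create DSBs.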

In the case of `CC1(C)CC[C@]2(C(=O)O)CC[C@]3(C)C(=CC[C@@H]4[C@@]5(C)CC[C@H](O)[C@@](C)(CO)[C@@H]5CC[C@]43C)[C@@H]2C1` [Hederagenin], in test [1], the “NHEJ repair efficiency (log10)” value was -0.021. Also, the “HR repair efficiency (log10)” value in test [2] is -0.0988.

Take `O=c1cc(-c2ccc(O)cc2)oc2cc(O[C@@H]3O[C@H](CO)[C@@H](O)[C@H](O)[C@H]3O[C@@H]3OC[C@](O)(CO)[C@H]3O)cc(O)c12` [Apiin]: the “NHEJ repair efficiency (log10)” value in test [1] turned out to be 0.142. Further, in test [2], the “HR repair efficiency (log10)” value was determined as 0.321.

Turning to `COc1c(O)cc2c(c1O)[C@@H]1O[C@H](CO)[C@@H](O)[C@H](O)[C@H]1OC2=O` [Bergenin], the “NHEJ repair efficiency (log10)” value in test [1] is 0.0025. The “HR repair efficiency (log10)” value in test [2] is -0.0334.

On to `C[C@@H]1O[C@@H](OC[C@H]2O[C@@H](OCCc3ccc(O)c(O)c3)[C@H](O)[C@@H](O[C@@H]3O[C@@H](C)[C@H](O)[C@@H](O)[C@H]3O)[C@@H]2OC(=O)/C=C/c2ccc(O)c(O)c2)[C@H](O)[C@H](O)[C@H]1O` [Poliumoside], for which, in test [1], the “NHEJ repair efficiency (log10)” value amounted to 0.019. Further, in test [2], the “HR repair efficiency (log10)” value was 0.0718.

Regarding `C[C@@H]1CC[C@@]2(OC1)O[C@H]1C[C@H]3[C@@H]4CC=C5C[C@@H](O)C[C@@H](O[C@@H]6O[C@H](C)[C@H](O)[C@H](O[C@@H]7OC[C@@H](O)[C@H](O)[C@H]7O)[C@H]6O[C@@H]6O[C@@H](C)[C@H](O)[C@@H](O)[C@H]6O)[C@]5(C)[C@H]4CC[C@]3(C)[C@H]1[C@@H]2C` [Ophiopogonin D], the “NHEJ repair efficiency (log10)” value in test [1] is -0.0762. The “HR repair efficiency (log10)” value in test [2] was -0.0693.

Source of the values: the supplement of paper PMC7380943.
